The full list was thinned out, with hits kept by preference.
FECH block: inhibitors of human ferrochelatase, primary screen, biochemical, purified FECH, Ni-mesoporphyrin absorbance. Ni-mesoporphyrin absorbance 550 nm. calls only at 10 µM (by protocol). 20,000 compounds, 3.3% hits. AID 1671448, 2021;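 active = enzyme reaction rate more than 3 SD below the solvent-only control wells on the same plate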;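 note: lower slope than DMSO wells means FECH inhibition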
Target sequence (P22830 whole entry, looked up): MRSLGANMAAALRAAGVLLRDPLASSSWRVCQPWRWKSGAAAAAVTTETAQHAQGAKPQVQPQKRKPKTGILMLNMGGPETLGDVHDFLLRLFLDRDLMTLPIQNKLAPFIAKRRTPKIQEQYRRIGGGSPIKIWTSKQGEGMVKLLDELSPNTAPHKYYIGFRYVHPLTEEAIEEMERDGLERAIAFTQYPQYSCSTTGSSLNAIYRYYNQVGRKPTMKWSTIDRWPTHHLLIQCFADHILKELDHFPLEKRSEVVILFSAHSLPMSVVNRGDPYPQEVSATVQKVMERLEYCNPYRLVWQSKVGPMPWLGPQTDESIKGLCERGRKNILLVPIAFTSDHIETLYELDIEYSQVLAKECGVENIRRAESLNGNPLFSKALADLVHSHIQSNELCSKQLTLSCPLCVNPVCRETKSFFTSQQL
Active calls of the source: *.

How did Cc1ccc(NC(=O)CN2C(=O)CN(C)C(=O)c3ccccc32)cc1C do in these assays?
FECH block: inactive

Results for COc1ccccc1CNc1ncnc2oc3c(c12)CCCC3 ?
FECH block: inactive

Results for Cc1nc(CN(C)Cc2cccc(C(=O)Nc3cccnc3)c2)cs1 ?
FECH block: inactive

Results for O=C(NCC1CCN(Cc2ccccc2F)C1)c1ccncc1Cl (centres undefined) ?
FECH block: inactive

Results for Cc1ccc(C2=CC(c3ccc(Cl)cc3)n3nc(NC(=O)c4cccc(C)c4)nc3N2)cc1 (centres undefined) ?
FECH block: inactive

Results for CCn1c(=O)n(Cc2cccc(OC)c2)c(=O)c2cnc(-c3ccc(OC)cc3)nc21 ?
FECH block: inactive

What do the screens show for `Cc1ccc(N2C(=O)CCS2(=O)=O)cc1S(=O)(=O)N1CCN(c2ccc(F)cc2)CC1`?
FECH block: active

Results for CCCCN(Cc1ccco1)C(=O)c1cc(S(N)(=O)=O)ccc1C ?
FECH block: inactive

Results for Cc1nc2nc(CN3CCCC(CCc4ccccc4C)C3)cc(=O)n2[nH]1 (centres undefined) ?
FECH block: inactive

What do the screens show for `CN1CC2(CCN(C(=O)CCc3cn4ccccc4n3)CC2)CC1C(=O)O` (centres undefined)?
FECH block: inactive

How did Cc1ccc(Nc2nc(N3CCOCC3)nc3c2cnn3-c2ccccc2)cc1C do in these assays?
FECH block: inactive

What do the screens show for `CCCc1c(C)nc2ncnn2c1Sc1ccccc1NC(=O)c1cccc(Cl)c1`?
FECH block: inactive

What do the screens show for `Cc1cccc2oc(CNC(=O)C(c3cccc(F)c3)N(C)C)nc12` (centres undefined)?
FECH block: inactive

Results for CCCc1c(C)nc2ncnn2c1Sc1ccc(NC(=O)c2c(OC)cccc2OC)cc1 ?
FECH block: inactive

Results for Cc1ccc(N(Cc2nc3nc(C)cc(C)n3n2)C(=O)Cc2ccc(Cl)cc2)cc1 ?
FECH block: active

Results for Cc1ccc2cc(-c3noc(CCC(=O)N4CCC(C)CC4)n3)c(=O)[nH]c2c1 ?
FECH block: inactive

What do the screens show for `COc1ccc(Nc2nc(NCCO)nc3c2cnn3-c2ccccc2)cc1`?
FECH block: inactive

How did CCOC(=O)c1cc2ccsc2n1CC(=O)N(CC)c1ccccc1 do in these assays?
FECH block: active

How did Cn1c(=O)c(C(=O)N2CCN(C3CCCCC3)CC2)nc2ccccc21 do in these assays?
FECH block: inactive

How did CCOC(=O)Cc1ccc(NC(=O)Nc2c(C)nc3nc[nH]n3c2=O)cc1 do in these assays?
FECH block: inactive

Results for Cc1cccc(C(=O)N(Cc2nc3nc(C)cc(C)n3n2)c2ccccc2)c1 ?
FECH block: active

How did CCCCN(Cc1ccco1)Cc1cccc2c1OCO2 do in these assays?
FECH block: inactive

Results for CCc1c(C)nc2ncnn2c1Sc1ccccc1NC(=O)C1CC1 ?
FECH block: active

Results for Nc1nccc(N2CCC(N3CCCC(C(=O)N4CCOCC4)C3)CC2)n1 (centres undefined) ?
FECH block: inactive

Results for Cc1nc(CN2CCN(C(=O)c3cnn(Cc4ccccc4)c3)CC2)no1 ?
FECH block: active

Results for CSc1nc(-c2ccccc2)c(C#N)c(N(C)CCO)n1 ?
FECH block: inactive

What do the screens show for `CNC(=O)c1ccc(Cn2c(=O)c3cc(OC)c(OC)cc3n(CC(=O)NC(C)C)c2=O)cc1`?
FECH block: inactive

How did Cn1nc(-c2ccccc2)c2c1NC(=O)CC2COCc1ccccc1 (centres undefined) do in these assays?
FECH block: inactive

What do the screens show for `CCc1cccc(C)c1NC(=O)CSC1=NS(=O)(=O)c2ccccc2N1CC`?
FECH block: active

Results for CCCc1c(C)nc2ncnn2c1Sc1ccc(NC(=O)c2cccc(C)c2)cc1 ?
FECH block: inactive

What do the screens show for `CCCCCN(C)C(=O)c1[nH]cnc1C(=O)NCc1ccccc1`?
FECH block: inactive

How did O=C(CN1CCN(Cc2ccccc2Cl)S1(=O)=O)NCc1ccccc1Cl do in these assays?
FECH block: inactive

What do the screens show for `CNc1nc(Nc2cccc(OC)c2)c2cnn(-c3ccccc3)c2n1`?
FECH block: inactive

Results for O=C(NCCc1csc(-c2cccnc2)n1)C1CNCCO1 (centres undefined) ?
FECH block: inactive

What do the screens show for `Cc1ccc(-c2cc(N3CCN(S(=O)(=O)c4c(C)noc4C)CC3)ncn2)cc1`?
FECH block: inactive

Results for O=C1CCS(=O)(=O)N1c1ccc(S(=O)(=O)NC2CC2)cc1 ?
FECH block: active

What do the screens show for `Cc1ccc(-c2nc3cccnc3n2CCNS(=O)(=O)c2ccc(Cl)cc2)cc1`?
FECH block: inactive

Results for CCC(C)N(Cc1sccc1C)C(=O)CCc1ccncc1 (centres undefined) ?
FECH block: inactive

What do the screens show for `CC(=O)c1ccc(NC(=O)Cn2c(C(=O)OC(C)C)cc3ccsc32)cc1`?
FECH block: active

Results for O=C(Nc1nc2n(n1)C(c1ccc(F)cc1)C=C(c1ccc(Cl)cc1)N2)c1ccc(F)cc1 (centres undefined) ?
FECH block: inactive

From PubChem
